Screening data as filed in PubChem.
hcDAF12 agonist: activators of H. contortus DAF-12 nuclear receptor; HEK293 hcDAF-12 lit1-tk-luc reporter, luminescence; 0% DMSO, 100% Δ7-dafachronic acid; activation, % at 6.8 µM; 1.4% of 370,000 active;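 active = activation above the mean of all tested compounds plus 3 SD, cut at about 5.5% in these data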;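 note: 100% = response to 3 µM Δ7-dafachronic acid high control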
Wnt bcat act: activates Wnt/beta-catenin signaling in a reporter cell assay | activator, plate reader | activation, % at 9.35 µM | 1.2% of 300,000 active; in the data active = activation above about 30%, passing the limit was not always enough; inconclusive = no clear call, values can overlap the other calls;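 note: 0% = neutral control wells and 100% = positive control wells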
esBAF inh: inhibitors of esBAF chromatin remodeling in mouse ES cells. Bmi1-luciferase knock-in reporter, 24 h; 100% = twice the neutral-well signal. 2% of 350,000 active. reporter increase, % at 12.5 µM. AID 602393; in the data active = activation above about 40%; inconclusive = no clear call, values can overlap the other calls;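 note: 0% = median of the plate's neutral control wells and 100% = double that signal; a rise in the Bmi1 reporter signal indicates esBAF inhibition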
hgDAF12 agonist: hgDAF-12 agonism, primary luciferase screen | HEK293 GAL4-hgDAF12 UAS-luciferase reporter, agonist luminescence; normalized to butyrate control | activation, % at 6.8 µM | 1.8% of 370,000 active | AID 687014;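 active = activation above a cutoff set at the mean of all screened compounds plus 3 SD, cut at about 10% in these data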;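 note: 0% = DMSO wells and 100% = sodium butyrate wells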
DAX1 inh: blocks DAX1 repression of SF-1 activated StAR promoter. AID 652010. 1.1% of 370,000 active. HEK293T StAR-luciferase reporter, SF-1/DAX-1 repression relief. inhibition, % at 6.8 µM;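 active = inhibition above the mean over all tested compounds plus 3 SD, cut at about 3.6% in these data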;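 note: 0% = DAX-1 cells with DMSO and 100% = cells lacking DAX-1 with DMSO; higher inhibition means more luminescence from relief of DAX-1 repression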
ssDAF12 agonist: activates DAF-12 receptor from parasite S. stercoralis | 1% of 370,000 active | AID 652126 | activation, % at 6.8 µM | HEK293 ssDAF-12/GRIP1 lit1-tk-luc reporter, luminescence; % of 3 µM dafachronic acid response;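 active = activation above the mean over all tested compounds plus 3 SD, cut at about 0.9% in these data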;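 note: 0% = DMSO-only wells and 100% = 3 µM delta7-dafachronic acid wells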
esBAF Ring1 qPCR: de-represses Ring1 in mouse ESCs, confirming esBAF inhibition. mouse ESC E14, Ring1 mRNA RT-qPCR fold change. AID 743176. shares compounds with esBAF inh. fold change at 33 µM. 550 tested, under 10 active;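 active = Ring1 gene expression raised more than 2-fold over untreated cells in both replicates at either tested dose; inconclusive = only one replicate above 2-fold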;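 note: Ring1 transcript normalised to actin housekeeping signal by TaqMan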
esBAF Fgf4 qPCR: esBAF inhibition confirmed by Fgf4 repression; Fgf4 expression fold change at 33 µM; 4% of 550 active; AID 743177; shares compounds with esBAF inh; mouse ESC E14, Fgf4 mRNA qPCR fold change; stronger effect = lower value;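 active = Fgf4 expression under 0.8 fold of control in both repeat measurements at one or both tested doses; inconclusive = under 0.8 fold in just a single repeat measurement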;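 note: Fgf4 transcript normalised to actin in duplex TaqMan qPCR; cells exposed to compound for 24 h before lysis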
esBAF Bmi1 qPCR: confirmation of esBAF inhibitors: Bmi1 de-repression in mouse ESCs; mouse ESE14 ES cells, Bmi1 mRNA qPCR fold; stronger effect = higher value; fold change at 33 µM; shares compounds with esBAF inh; 550 tested, under 10 active; AID 743180;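 active = Bmi1 expression fold change above 6 at either tested concentration, seen in replicate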;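 note: higher fold means more Bmi1 de-repression and stronger esBAF inhibition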
A549 cytotox: kills or reduces viability of A549 cells. A549 cytotoxicity, plate reader. cell viability change % (negative = cytotoxic), % at 25 µM, hits read low. 550 tested, under 10 active. shares compounds with esBAF inh. AID 743188; call rule not given here
HepG2 cytotox SP: cytotoxicity in HepG2 cells; shares compounds with esBAF inh; plate reader; stronger effect = lower value; activity change, negative = inhibition, % at 25 µM; 4% of 550 active; in the data active = activity change below about -50%
HEK293 cytotox SP: HEK293 cell cytotoxicity at single point; shares compounds with esBAF inh; plate reader; activity change, negative = inhibition, % at 25 µM, hits read low; 3% of 550 active; AID 743190; in the data active = activity change below about -38%, passing the limit was not always enough
Active calls of the source: *; u = inconclusive; x = no result given. A selection: hits, their analogues and other compounds. The true share with any hit is near 4.2%.

SMILES	hcDAF12 agonist	Wnt bcat act	esBAF inh	hgDAF12 agonist	DAX1 inh	ssDAF12 agonist	esBAF Ring1 qPCR	esBAF Fgf4 qPCR	esBAF Bmi1 qPCR	A549 cytotox	HepG2 cytotox SP	HEK293 cytotox SP
CCOC(=O)N1CCN(C(=O)Cn2ncc3ccccc32)CC1	1.3	-4.0	-8.5	-1.9	-0.5	-0.3	x	x	x	x	x	x
O=C1/C(=C/c2ccccc2)CCC1C1CCCC1 (configuration not stated)	2.2	7.5	23.7	-2.5	0.0	-0.7	x	x	x	x	x	x
CCOC(=O)Nc1nc(C)c(C(=O)c2ccc(Cl)cc2)s1	-0.7	1.0	-3.0	2.3	0.0	-1.4	x	x	x	x	x	x
O=c1sc(N2CCN(c3ccc(F)cc3)CC2)nc2ccsc12	1.9	25.6	62.4*	-3.8	1.6	-1.2	1.26	0.937	1.65	2.6	-13.5	-8.9
COC(=O)C1C/C(=N\NS(=O)(=O)c2ccc(C)cc2)c2ccccc2C1 (configuration not stated)	-1.3	3.8	-3.4	-1.0	-3.1	-0.9	x	x	x	x	x	x
Cc1noc(C)c1NC(=O)N(C)C[C@H]1Oc2c(NC(=O)Nc3cccc4ccccc34)cccc2C(=O)N([C@H](C)CO)C[C@H]1C	x	x	-0.9	x	x	x	x	x	x	x	x	x
CCCc1cc2c(=O)c(-c3ccccn3)c(C)oc2cc1O	0.5	0.6	10.2	1.0	0.6	-0.9	x	x	x	x	x	x
C/C(CC(=O)Nc1ccc(N(C)C)cc1)=N\NC(=O)c1ccccc1O	-0.7	2.5	u	3.2	0.4	-0.4	x	x	x	x	x	x
COc1cccc(C(=O)O/N=C(\N)c2ccccn2)c1	5.1	-3.5	-58.8	8.1	1.7	0.2	x	x	x	x	x	x
O=C(N/N=C/c1ccccc1)c1ccc(NC(=O)c2ccc(F)cc2)cc1	-1.4	0.5	57.9*	0.5	-0.5	-0.7	1.23	1.07	1.23	6.8	8.5	0.1
O=[N+]([O-])c1nn(-c2ccc3c(c2)OCCO3)n(O)c1=NCc1ccccc1Cl	1.2	18.7	u	6.8	1.7	0.1	x	x	x	x	x	x
COc1ccc(NC(=O)Nc2cc(C)ccc2F)cc1	2.0	28.7	123.1*	10.3	3.9*	-0.2	0.909	0.929	1.63	-19.4	-34.0	-25.4
O=c1c2ccccc2oc2cc(-c3ccc4cc[nH]c4c3)ccc12	1.6	37.6*	70.5*	5.2	1.9	-0.6	1.32	0.921	1.61	-3.0	0.1	8.9
C(=N/N1CCN(c2ccccc2)CC1)/c1ccncc1	-0.3	4.1	x	-0.5	-0.8	-1.9	x	x	x	x	x	x
CN(C)CCCNC(=O)[C@H]1[C@H](CO)[C@H]2Cn3c(ccc(C4=CCCCC4)c3=O)[C@@H]1N2Cc1cocn1	x	x	2.9	x	x	x	x	x	x	x	x	x
COc1ccc(N=Cc2c(OC)ccc3ccccc23)cc1	-0.8	1.2	x	-0.5	-0.2	-1.7	x	x	x	x	x	x
O=C1CCCc2cc3c(ccc4ccccc43)cc21	3.1	-3.3	75.0*	7.0	2.0	0.5	0.845	0.815	1.2	-6.8	-38.7	16.0
O=C(NCCO)c1cccc(-c2cnc3c(Nc4cccc(OC(F)(F)C(F)F)c4)nccn23)c1	-1.4	0.5	71.4*	1.7	2.6	-1.1	1.16	u	2.35	10.0	-19.8	-2.3
COc1ccc(-c2noc(CCCC(=O)N3CCN(c4cc(C)ccc4C)CC3)n2)cc1	1.1	1.3	62.3*	6.3	1.7	-0.4	1.23	1.02	1.6	-2.8	2.0	-13.1
COc1ccc(-c2nc3cc(C)c(Br)c(C)n3c2Cc2ccccc2)cc1OC	-0.8	-1.6	-10.0	0.3	-1.0	-0.9	x	x	x	x	x	x
COc1cccc(N(C(=O)c2cccs2)c2nc3ccccc3s2)c1	-0.2	x	59.0*	3.4	1.0	-0.8	1.38	0.972	2.88	-1.4	-10.4	-13.3
O=C(C[C@@H]1C=C[C@H](NS(=O)(=O)c2ccc(F)cc2)[C@@H](CO)O1)NCCc1ccncc1	x	x	-2.7	x	x	x	x	x	x	x	x	x
C[C@H](CO)N1C[C@H](C)[C@H](CN(C)S(=O)(=O)c2ccccc2)Oc2c(NC(=O)C3CCOCC3)cccc2C1=O	x	x	-1.5	x	x	x	x	x	x	x	x	x
CCOC(=O)CC(=O)Nc1nc2ccccc2s1	0.0	-0.3	4.8	1.9	0.0	-0.8	x	x	x	x	x	x
COc1ccc(CN2CCN(c3ccccc3OC)CC2)cc1OC	-0.9	-0.7	-5.0	0.8	-0.5	-1.6	x	x	x	x	x	x
SMILES	hcDAF12 agonist	Wnt bcat act	esBAF inh	hgDAF12 agonist	DAX1 inh	ssDAF12 agonist	esBAF Ring1 qPCR	esBAF Fgf4 qPCR	esBAF Bmi1 qPCR	A549 cytotox	HepG2 cytotox SP	HEK293 cytotox SP
CS(=O)(=O)c1ccccc1C(=O)Nc1ccc(-c2nc3ccccc3[nH]2)cc1	1.7	17.6	57.5*	8.3	0.2	-1.1	1.15	1.38	2	-3.1	-17.9	5.6
Cc1ccc(Nc2cccccc2=O)cc1	0.8	26.2	54.7*	7.2	3.4	-0.6	1.13	1.08	1.77	-5.4	-20.9	-8.7
COc1cccc(NC(=O)C(=O)NCCC2CCCCN2S(=O)(=O)c2ccccc2)c1 (configuration not stated)	-0.3	-2.8	78.9*	5.6	3.3	-0.4	0.987	0.941	1.81	-8.8	-33.1	-15.4
COc1ccc(CNC(=O)c2ccc(-c3ccccc3)cc2)cc1	0.4	x	61.5*	2.9	0.3	-0.8	1.29	1.09	1.41	1.3	-45.8	-3.7
Cc1ccc(NC(=O)c2ccnc(C(C)(C)C)c2)cc1	-0.6	17.8	70.7*	6.4	0.6	-0.4	1.15	0.927	1.57	0.6	-46.5	-13.0
CC(=O)N1N=C(c2ccco2)CC1c1ccc(C)cc1 (configuration not stated)	0.7	5.7	x	2.1	0.2	-0.6	x	x	x	x	x	x
O=C(Nc1ccc(-c2ccccc2)cc1)[C@@H]1[C@@H](CO)[C@@H]2Cn3c(cccc3=O)[C@H]1N2Cc1ccccc1	x	x	1.7	x	x	x	x	x	x	x	x	x
Cc1ccccc1-c1cnc(C(O)c2ccc(F)cc2)[nH]1 (configuration not stated)	4.2	0.6	x	7.7	2.5	-1.0	x	x	x	x	x	x
CCc1c(C(=O)OCc2ccccc2)[nH]c(C)c1C	3.0	0.3	53.1*	7.4	0.6	-1.5	1.03	0.89	2.19	-4.6	-25.0	-6.1
Cc1ccc(/C=N/Nc2nc(C(C)(C)C)cs2)o1	4.0	4.6	u	5.4	0.5	-0.3	x	x	x	x	x	x
